Data on 38 targets can be found in the supplement of paper PMC10849652.

About 7,900 targets were measured; listed, in parts, are those with a hit and a random draw of the rest. About 0.6% of all pairs of compound and target were hits. Values without a mark were called inactive.

UniProt Q16643, sequence (Q16643 whole entry, looked up): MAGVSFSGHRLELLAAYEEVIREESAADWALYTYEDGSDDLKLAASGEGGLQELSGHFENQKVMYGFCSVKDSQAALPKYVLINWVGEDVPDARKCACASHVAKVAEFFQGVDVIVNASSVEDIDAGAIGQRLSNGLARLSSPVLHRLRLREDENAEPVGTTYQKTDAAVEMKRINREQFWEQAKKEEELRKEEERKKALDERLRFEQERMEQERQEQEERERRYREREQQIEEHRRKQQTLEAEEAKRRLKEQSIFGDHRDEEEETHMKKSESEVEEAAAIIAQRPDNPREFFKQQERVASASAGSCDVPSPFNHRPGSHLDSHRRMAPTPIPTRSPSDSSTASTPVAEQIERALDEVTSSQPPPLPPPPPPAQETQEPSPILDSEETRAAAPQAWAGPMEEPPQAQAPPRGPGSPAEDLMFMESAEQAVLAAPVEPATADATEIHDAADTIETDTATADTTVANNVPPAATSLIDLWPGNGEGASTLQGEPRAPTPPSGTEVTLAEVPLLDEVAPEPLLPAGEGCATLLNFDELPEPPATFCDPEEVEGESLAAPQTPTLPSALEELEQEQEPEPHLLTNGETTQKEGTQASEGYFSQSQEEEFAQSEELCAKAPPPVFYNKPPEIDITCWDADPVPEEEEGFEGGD
UniProt Q01780, sequence (Q01780 whole entry, looked up): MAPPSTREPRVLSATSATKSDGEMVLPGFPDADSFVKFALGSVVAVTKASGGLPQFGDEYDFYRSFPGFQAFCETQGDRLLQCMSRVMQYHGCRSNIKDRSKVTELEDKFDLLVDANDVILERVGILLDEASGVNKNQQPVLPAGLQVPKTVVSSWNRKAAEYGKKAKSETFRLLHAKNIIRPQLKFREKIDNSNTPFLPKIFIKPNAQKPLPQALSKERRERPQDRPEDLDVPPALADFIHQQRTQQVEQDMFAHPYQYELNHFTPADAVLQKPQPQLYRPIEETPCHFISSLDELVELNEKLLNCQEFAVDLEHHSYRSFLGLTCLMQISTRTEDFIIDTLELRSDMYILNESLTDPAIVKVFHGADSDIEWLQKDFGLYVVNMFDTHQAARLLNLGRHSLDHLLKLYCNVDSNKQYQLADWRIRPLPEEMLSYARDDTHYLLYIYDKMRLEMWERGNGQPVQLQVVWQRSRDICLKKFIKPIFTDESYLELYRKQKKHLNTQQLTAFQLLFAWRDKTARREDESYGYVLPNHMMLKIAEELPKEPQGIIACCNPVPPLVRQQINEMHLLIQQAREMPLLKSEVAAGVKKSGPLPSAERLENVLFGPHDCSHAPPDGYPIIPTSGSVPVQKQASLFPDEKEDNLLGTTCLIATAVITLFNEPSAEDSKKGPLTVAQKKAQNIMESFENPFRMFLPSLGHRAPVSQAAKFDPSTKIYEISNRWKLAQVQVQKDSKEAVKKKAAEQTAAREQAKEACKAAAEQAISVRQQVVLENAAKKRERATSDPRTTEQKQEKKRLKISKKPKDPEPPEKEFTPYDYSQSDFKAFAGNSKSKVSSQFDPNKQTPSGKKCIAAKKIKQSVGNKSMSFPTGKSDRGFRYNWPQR
UniProt O75822, sequence (O75822 whole entry, looked up): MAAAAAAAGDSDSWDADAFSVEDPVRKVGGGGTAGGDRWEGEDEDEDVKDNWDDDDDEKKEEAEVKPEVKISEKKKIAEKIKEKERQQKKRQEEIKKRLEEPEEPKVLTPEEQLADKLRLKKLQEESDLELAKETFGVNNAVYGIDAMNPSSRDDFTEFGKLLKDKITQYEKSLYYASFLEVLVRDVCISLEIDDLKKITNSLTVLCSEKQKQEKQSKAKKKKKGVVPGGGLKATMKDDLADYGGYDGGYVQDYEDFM
UniProt Q15910, sequence (Q15910 whole entry, looked up): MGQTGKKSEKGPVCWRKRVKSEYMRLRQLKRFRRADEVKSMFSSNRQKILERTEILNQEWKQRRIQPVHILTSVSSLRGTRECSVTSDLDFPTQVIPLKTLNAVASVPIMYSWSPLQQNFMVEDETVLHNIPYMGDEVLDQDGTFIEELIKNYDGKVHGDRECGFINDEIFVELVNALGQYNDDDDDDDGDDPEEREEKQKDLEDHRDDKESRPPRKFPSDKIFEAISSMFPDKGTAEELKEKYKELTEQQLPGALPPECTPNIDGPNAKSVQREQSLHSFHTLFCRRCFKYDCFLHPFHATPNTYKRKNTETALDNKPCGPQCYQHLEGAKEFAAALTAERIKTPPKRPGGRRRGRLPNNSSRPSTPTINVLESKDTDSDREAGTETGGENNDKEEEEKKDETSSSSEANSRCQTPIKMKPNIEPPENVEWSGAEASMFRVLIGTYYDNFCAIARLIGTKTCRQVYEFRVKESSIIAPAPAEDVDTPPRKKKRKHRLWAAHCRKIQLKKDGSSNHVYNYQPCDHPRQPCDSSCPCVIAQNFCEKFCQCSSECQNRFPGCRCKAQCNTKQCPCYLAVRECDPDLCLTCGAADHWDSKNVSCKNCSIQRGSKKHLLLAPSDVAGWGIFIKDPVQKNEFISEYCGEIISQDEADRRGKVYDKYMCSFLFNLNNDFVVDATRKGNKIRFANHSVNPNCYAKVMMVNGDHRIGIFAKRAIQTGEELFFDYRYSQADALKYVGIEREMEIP
UniProt Q03468, sequence (Q03468 whole entry, looked up): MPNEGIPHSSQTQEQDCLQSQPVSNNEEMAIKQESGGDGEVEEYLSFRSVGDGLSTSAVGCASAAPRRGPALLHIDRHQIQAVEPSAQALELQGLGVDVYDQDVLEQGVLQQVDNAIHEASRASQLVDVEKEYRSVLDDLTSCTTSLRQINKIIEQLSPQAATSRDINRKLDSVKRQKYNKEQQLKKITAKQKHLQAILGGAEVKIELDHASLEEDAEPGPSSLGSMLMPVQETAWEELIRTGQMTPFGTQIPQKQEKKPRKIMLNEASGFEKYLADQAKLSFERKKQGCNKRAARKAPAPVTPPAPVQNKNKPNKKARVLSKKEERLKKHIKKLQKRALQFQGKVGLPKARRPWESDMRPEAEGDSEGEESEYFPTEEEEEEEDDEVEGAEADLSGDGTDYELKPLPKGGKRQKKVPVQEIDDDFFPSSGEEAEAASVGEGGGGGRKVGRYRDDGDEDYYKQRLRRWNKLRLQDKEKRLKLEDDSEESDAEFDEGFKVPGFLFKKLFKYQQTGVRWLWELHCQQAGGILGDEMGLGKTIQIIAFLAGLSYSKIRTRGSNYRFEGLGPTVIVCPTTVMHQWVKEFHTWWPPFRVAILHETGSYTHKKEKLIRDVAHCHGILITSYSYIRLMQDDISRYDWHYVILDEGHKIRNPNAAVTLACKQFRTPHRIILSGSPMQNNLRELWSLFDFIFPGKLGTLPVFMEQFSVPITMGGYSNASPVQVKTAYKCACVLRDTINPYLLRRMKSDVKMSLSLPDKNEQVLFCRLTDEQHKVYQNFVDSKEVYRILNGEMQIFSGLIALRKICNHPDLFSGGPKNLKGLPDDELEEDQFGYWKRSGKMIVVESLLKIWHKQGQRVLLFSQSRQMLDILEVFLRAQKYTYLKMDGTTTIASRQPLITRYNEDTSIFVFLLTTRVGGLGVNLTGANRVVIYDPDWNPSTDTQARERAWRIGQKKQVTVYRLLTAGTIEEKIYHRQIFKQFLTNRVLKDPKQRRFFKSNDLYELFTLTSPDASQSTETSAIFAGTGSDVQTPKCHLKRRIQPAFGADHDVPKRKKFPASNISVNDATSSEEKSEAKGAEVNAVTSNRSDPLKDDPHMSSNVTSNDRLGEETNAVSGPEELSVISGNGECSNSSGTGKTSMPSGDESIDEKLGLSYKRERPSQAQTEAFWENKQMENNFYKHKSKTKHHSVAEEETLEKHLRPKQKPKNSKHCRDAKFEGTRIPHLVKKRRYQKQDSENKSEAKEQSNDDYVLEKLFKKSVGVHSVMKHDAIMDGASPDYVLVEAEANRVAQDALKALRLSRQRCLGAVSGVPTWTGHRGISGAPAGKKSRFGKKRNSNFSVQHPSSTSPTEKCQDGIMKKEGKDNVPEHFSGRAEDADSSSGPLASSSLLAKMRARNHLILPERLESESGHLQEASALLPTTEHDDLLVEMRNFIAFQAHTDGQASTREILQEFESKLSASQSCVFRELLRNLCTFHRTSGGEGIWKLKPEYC
UniProt Q96G46, sequence (Q96G46 whole entry, looked up): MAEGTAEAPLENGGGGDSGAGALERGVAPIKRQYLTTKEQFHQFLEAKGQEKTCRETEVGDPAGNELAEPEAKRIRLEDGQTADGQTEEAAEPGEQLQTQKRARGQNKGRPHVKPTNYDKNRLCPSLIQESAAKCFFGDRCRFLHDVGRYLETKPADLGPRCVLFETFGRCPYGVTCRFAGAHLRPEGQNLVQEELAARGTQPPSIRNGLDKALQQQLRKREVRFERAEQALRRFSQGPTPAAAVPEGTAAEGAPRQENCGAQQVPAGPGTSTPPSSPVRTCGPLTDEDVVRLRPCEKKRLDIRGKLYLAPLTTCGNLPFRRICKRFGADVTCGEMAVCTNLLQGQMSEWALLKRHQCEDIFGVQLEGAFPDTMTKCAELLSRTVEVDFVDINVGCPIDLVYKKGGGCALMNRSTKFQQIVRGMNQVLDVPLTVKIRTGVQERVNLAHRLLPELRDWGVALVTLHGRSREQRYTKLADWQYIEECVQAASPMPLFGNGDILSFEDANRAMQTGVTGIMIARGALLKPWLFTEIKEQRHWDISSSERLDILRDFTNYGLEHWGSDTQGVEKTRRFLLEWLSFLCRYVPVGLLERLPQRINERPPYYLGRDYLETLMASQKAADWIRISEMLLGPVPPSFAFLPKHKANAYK
UniProt Q8N8J7, sequence (Q8N8J7 whole entry, looked up): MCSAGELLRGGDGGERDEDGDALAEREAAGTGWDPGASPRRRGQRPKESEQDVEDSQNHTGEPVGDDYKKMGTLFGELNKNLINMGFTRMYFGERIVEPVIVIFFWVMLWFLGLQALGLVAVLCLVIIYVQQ
UniProt P98173, sequence (P98173 whole entry, looked up): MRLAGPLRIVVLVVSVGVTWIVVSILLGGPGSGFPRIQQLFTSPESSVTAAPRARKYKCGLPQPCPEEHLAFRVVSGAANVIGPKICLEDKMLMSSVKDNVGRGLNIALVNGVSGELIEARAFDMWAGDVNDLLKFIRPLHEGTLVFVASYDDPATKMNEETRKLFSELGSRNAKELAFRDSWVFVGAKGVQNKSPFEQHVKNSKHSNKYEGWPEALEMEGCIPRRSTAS

Compound in one test: C1=CC2=C(C=CC(=C2)/C=C\3/C(=O)NC(=NCC4=CC=CS4)S3)N=C1
The experiment in a line: log2 fold change, soluble protein after heating vs DMSO (PISA); higher = thermal stabilisation; K562 cells, 10 uM, 30 min; active = over 0.2 and 3.5 SD of the protein, either way, in both replicates (recomputed). In a few lines:
(§1)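 K562 cells at 2×10^6 cells/mL were exposed to 10 μM compound for 30 min, then aliquots were heated for 3 min across 48°C-58°C, pooled, and extracted in PBS containing 0.5% NP-40 at 4°C. The supernatant after 21,000xg for 90 min was taken as soluble protein and measured by TMTpro 16plex LC-MS/MS with channel sums equalised. Thermal stability is reported relative to control samples, with values from duplicates. Fold changes are given on a log2 scale.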
For ERCC6 (UniProt Q03468), the log2 fold change was -0.096. For CUX1 isoform 3 (UniProt P39880), the log2 fold change was -0.008. On to ELOVL7 (UniProt A1L3X0), for which the log2 fold change is 0.182. With DUS3L (UniProt Q96G46), the log2 fold change was 0.016. On to EIF2S3 (UniProt P41091), for which the log2 fold change is -0.023. Regarding EGR1 (UniProt P18146), the log2 fold change is 0.208.

As to DDX27 (UniProt Q96GQ7), the log2 fold change is 0.059. The same measure, in the same setting: to EED, A0A5F9ZI63 belongs -0.1; to ELF1 (UniProt P32519), -0.003. Regarding EZH2 isoform 2 (UniProt Q15910), the log2 fold change was 0.046. For DNM2 (UniProt P50570), the log2 fold change was 0.046.

On to EXOSC10 (UniProt Q01780), for which the log2 fold change is 0.078.

Turning to FAM117B (UniProt Q6P1L5), the log2 fold change is 0.098.

Turning to DBN1 isoform 3 (UniProt Q16643), the log2 fold change is -0.074. Regarding EIF4A1 (UniProt P60842), the log2 fold change is 0.016. As to FAM241A (UniProt Q8N8J7), the log2 fold change was -0.076.

Compound in another test: C1=CC2=NC=CN=C2C=C1/C=C/3\C(=O)NC(=O)S3
Described as above. The essentials:
as §1
Consider EIF2AK3 (UniProt Q9NZJ5), for which the log2 fold change is -0.311. Same read-out and setting: then DCUN1D1 (UniProt Q96GG9), with 0.001.

Consider EIF3J isoform 2 (UniProt O75822), for which the log2 fold change is -0.042.

For the target DCAF10 (UniProt Q5QP82), the log2 fold change was 0.064.

In the case of DENND10 (UniProt Q8TCE6), the log2 fold change was 0.018. For EIF2AK1 (UniProt Q9BQI3), the log2 fold change was -0.114.

On to FAM3A (UniProt P98173), for which the log2 fold change was 0.082. Consider ELOVL5 isoform 2 (UniProt Q9NYP7), for which the log2 fold change was 0.122. As for DEGS1 (UniProt O15121), the log2 fold change was -0.003. As to DHCR7 (UniProt Q9UBM7), the log2 fold change was 0.022. In the case of EIF4G3 isoform 3 (UniProt O43432), the log2 fold change was -0.046. On to EIF3J (UniProt O75822), for which the log2 fold change is 0.048.

With E2F4 (UniProt Q16254), the log2 fold change is 0.043.

Regarding DOHH (UniProt Q9BU89), the log2 fold change is -0.183.

For the target ERLIN2 (UniProt O94905), the log2 fold change was 0.027. As for DPYSL2 (UniProt Q16555), the log2 fold change is 0.003. The same measure, in the same setting: then EEF1A1 (UniProt P68104), with -0.343; and EHBP1L1 (UniProt Q8N3D4), with 0.026; and EXOC8 (UniProt Q8IYI6), with 0.017. Consider DYNC1I2 isoform 2 (UniProt Q13409), for which the log2 fold change is -0.013. On to DTWD1 (UniProt Q8N5C7), for which the log2 fold change is 0.017. DOLPP1 (UniProt Q86YN1): the log2 fold change is 0.074. As for ERCC6 (UniProt Q03468), the log2 fold change is -0.224. Turning to CUX1 isoform 3 (UniProt P39880), the log2 fold change was 0.11. With DUS3L (UniProt Q96G46), the log2 fold change is 0.037. For EIF2S3 (UniProt P41091), the log2 fold change was -0.006. Take EGR1 (UniProt P18146): the log2 fold change is 0.088.

Regarding EED, A0A5F9ZI63, the log2 fold change is 0.05. EZH2 isoform 2 (UniProt Q15910): the log2 fold change was 0.048.

As for DNM2 (UniProt P50570), the log2 fold change was -0.001. With EXOSC10 (UniProt Q01780), the log2 fold change was -0.101. Same read-out and setting: to DBN1 isoform 3 (UniProt Q16643) belongs 0.02. As to EIF4A1 (UniProt P60842), the log2 fold change was -0.021. As for FAM241A (UniProt Q8N8J7), the log2 fold change was 0.043.
